# Data taken from publication PMC7862700, “An all-to-all approach to the identification of sequence-specific readers for epigenetic DNA modifications on cytosine”.
# Key:
# Assay in all cases: DAPPL (digital affinity profiling via proximity ligation, sequencing); 10 mM Tris-HCl pH 7.5, 50 mM NaCl, 1 mM DTT, 4% glycerol, room temperature, 30 min; GST-TFs on glutathione beads, 16-mer random dsDNA library, 0.1% formaldehyde crosslink after washing; high values mean tight binding
# Conditions in all cases: protein: recombinant; tags: N-terminal GST; dsDNA, one strand shown
# FLI1 = target: T1, FLI1 (Homo sapiens, UniProt Q01543 1-452)
# T1 sequence: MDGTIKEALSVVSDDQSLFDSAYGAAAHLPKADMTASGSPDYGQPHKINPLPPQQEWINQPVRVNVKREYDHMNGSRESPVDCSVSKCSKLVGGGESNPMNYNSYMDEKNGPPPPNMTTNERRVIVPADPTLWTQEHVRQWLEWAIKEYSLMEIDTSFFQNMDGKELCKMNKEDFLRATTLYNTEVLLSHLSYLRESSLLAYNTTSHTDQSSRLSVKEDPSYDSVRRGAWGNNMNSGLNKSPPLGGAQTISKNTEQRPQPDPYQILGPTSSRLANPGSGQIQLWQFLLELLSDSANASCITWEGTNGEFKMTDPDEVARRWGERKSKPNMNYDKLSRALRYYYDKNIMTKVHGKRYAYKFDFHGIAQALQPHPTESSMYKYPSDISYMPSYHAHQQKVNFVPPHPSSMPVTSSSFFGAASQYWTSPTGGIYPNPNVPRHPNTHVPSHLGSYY
# Procedure, shortened: (§1)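 Human transcription factors carrying a GST fusion were produced in yeast, bound to glutathione beads, tagged with DNA barcodes and pooled together with a tag-only sample. Each pool was held with 200 nmole of a random double-stranded 16-mer DNA library in Tris/NaCl/DTT/glycerol buffer for 30 min at room temperature, then washed, crosslinked in 0.1% formaldehyde, proximity-ligated with BsaI/T4 ligase (1 h, 37 °C), PCR-amplified and sequenced on an Illumina NextSeq500. Binding signal is the read frequency of each hexamer for a given factor divided by its frequency in the tag-only sample.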
# ELK1 = target: T2, ELK1 (Homo sapiens, UniProt P19419 1-428)
# T2 sequence: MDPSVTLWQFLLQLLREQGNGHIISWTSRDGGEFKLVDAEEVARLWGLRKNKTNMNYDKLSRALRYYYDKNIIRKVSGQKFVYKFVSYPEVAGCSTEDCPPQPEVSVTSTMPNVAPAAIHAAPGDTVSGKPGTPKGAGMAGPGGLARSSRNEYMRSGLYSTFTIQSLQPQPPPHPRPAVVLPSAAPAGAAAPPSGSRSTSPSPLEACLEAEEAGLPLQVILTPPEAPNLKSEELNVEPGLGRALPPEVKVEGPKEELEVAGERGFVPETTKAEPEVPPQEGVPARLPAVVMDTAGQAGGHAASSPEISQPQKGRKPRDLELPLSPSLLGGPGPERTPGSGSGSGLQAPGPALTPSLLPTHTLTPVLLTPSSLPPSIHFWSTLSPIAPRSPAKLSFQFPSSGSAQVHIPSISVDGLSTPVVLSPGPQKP
# Procedure, shortened: as §1
# ELF1 = ELF1 (Homo sapiens, UniProt P32519 1-619)
# Procedure, shortened: as §1
# ETV5 = ETV5 (Homo sapiens, UniProt P41161 1-510)
# Procedure, shortened: as §1
# SPIC = target: T3, SPIC (Homo sapiens, UniProt Q8N5J4 1-248)
# T3 sequence: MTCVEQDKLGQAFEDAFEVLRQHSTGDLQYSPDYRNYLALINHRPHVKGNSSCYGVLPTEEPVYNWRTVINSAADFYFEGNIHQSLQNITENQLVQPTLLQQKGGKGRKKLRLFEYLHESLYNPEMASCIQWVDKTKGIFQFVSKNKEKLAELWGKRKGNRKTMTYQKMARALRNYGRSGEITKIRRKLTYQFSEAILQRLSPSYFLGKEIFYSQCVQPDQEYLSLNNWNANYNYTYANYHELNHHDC
# Procedure, shortened: as §1
# ETV1 = ETV1 (Homo sapiens, UniProt P50549 1-477)
# Procedure, shortened: as §1
# ETV3L = target: T4, ETV3L (Homo sapiens, UniProt Q6ZN32 1-361)
# T4 sequence: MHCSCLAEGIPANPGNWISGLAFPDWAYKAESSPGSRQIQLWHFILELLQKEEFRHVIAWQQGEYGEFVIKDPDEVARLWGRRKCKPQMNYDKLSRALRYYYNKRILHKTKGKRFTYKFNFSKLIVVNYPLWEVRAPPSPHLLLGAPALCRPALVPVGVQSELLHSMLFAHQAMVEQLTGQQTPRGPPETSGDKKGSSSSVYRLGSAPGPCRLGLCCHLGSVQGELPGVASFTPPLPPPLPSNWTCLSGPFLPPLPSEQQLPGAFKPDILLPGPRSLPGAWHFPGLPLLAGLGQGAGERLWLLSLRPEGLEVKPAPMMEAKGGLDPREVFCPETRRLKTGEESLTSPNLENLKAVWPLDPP
# Procedure, shortened: as §1
# ETS2 = target: T5, ETS2 (Homo sapiens, UniProt P15036 1-469)
# T5 sequence: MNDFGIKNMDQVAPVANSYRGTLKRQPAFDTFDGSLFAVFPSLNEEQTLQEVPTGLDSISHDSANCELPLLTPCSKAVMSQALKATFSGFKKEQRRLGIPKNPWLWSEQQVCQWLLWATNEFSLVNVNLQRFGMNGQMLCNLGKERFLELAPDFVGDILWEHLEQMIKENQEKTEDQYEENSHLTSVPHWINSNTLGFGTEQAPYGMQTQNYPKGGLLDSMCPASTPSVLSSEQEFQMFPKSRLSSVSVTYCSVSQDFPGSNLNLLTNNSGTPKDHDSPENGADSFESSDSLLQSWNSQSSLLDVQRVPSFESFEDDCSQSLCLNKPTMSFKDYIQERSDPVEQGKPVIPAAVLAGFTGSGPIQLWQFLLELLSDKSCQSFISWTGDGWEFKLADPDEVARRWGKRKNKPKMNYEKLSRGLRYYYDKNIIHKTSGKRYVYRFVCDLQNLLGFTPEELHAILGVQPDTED
# Procedure, shortened: as §1
# SPDEF = target: T6, SPDEF (Homo sapiens, UniProt O95238 1-335)
# T6 sequence: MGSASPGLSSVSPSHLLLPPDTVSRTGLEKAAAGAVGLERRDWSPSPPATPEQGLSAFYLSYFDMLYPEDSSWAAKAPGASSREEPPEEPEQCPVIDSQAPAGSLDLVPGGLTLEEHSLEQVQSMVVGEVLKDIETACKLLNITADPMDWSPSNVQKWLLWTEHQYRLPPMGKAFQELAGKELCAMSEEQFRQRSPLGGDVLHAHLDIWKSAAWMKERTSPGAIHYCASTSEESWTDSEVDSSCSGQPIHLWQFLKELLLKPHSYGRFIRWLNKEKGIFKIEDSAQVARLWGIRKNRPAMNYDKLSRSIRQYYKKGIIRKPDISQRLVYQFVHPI
# Procedure, shortened: as §1
# ETV3 = target: T7, ETV3 (Homo sapiens, UniProt P41162-2 1-143)
# T7 sequence: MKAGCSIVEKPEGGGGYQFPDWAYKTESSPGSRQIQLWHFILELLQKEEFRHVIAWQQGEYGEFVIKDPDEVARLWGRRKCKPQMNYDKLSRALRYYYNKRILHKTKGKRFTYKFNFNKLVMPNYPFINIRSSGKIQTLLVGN
# Procedure, shortened: as §1
# ETV5, sequence (P41161 whole entry): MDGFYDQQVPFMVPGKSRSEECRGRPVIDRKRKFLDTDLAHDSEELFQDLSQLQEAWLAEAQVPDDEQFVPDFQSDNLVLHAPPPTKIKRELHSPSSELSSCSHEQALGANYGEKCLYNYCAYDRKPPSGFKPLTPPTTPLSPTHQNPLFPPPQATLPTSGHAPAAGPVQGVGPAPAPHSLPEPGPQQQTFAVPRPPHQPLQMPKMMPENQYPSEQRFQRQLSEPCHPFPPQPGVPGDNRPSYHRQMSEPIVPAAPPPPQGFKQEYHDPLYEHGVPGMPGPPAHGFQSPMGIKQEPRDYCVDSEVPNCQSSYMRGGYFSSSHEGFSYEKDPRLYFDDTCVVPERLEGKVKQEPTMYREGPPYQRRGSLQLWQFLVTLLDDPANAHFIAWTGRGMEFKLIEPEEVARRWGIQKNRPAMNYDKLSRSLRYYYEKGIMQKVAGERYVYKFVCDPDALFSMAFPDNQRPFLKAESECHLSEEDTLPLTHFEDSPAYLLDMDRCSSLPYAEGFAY
# ETV1, sequence (P50549 whole entry): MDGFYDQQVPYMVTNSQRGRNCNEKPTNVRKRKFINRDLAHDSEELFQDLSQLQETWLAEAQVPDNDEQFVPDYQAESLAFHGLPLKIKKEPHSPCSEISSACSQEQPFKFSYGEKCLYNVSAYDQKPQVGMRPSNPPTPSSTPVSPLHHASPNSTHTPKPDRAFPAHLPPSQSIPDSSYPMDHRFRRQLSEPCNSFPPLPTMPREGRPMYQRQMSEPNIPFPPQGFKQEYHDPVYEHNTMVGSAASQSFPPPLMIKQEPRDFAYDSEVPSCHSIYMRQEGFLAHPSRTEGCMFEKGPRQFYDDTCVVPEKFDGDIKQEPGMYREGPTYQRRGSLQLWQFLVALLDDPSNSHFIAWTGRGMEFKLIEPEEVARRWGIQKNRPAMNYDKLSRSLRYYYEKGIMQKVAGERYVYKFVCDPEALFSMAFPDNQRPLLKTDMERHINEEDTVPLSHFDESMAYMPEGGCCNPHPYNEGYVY
# ELF1, sequence (P32519 whole entry): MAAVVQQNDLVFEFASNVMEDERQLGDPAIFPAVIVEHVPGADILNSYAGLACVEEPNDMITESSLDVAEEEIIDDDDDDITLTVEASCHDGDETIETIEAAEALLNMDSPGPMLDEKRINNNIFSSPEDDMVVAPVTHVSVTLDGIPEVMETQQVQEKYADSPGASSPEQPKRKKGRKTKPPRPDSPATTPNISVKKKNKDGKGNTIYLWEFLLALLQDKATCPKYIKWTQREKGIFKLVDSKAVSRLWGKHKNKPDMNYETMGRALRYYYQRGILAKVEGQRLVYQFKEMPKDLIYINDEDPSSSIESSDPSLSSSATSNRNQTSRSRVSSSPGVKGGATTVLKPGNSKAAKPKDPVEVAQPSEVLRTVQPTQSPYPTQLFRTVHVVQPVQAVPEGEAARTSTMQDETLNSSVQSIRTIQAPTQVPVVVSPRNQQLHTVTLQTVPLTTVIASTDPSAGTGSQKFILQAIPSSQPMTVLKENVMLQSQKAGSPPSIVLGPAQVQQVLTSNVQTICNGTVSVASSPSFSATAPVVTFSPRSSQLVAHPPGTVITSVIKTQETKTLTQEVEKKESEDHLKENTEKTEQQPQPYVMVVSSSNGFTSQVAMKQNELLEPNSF
sequence,measurement,setting,value
GTTGTA,binding signal,FLI1,"1.01 fold enrichment (6-mer frequency, TF over GST control)"
same,binding signal,ELK1,"1.07 fold enrichment (6-mer frequency, TF over GST control)"
same,binding signal,ELF1,"1.01 fold enrichment (6-mer frequency, TF over GST control)"
same,binding signal,ETV5,"1.08 fold enrichment (6-mer frequency, TF over GST control)"
same,binding signal,SPIC,"1.01 fold enrichment (6-mer frequency, TF over GST control)"
same,binding signal,ETV1,"1.01 fold enrichment (6-mer frequency, TF over GST control)"
same,binding signal,ETV3L,"1.07 fold enrichment (6-mer frequency, TF over GST control)"
same,binding signal,ETS2,"1.03 fold enrichment (6-mer frequency, TF over GST control)"
same,binding signal,SPDEF,"1.04 fold enrichment (6-mer frequency, TF over GST control)"
same,binding signal,ETV3,"1.01 fold enrichment (6-mer frequency, TF over GST control)"
